Experimental data published in PubChem BioAssay (NCI).
Compounds without any hit were thinned out: in the full panel of roughly 83,000, 20% have a hit.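 Testing used 96-well plates and a 48-hour single-concentration exposure. Example: -40 means 40% of the starting cells died.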 Unmarked numbers belong to inactive results. Calls of active or inactive are those of the source. The calls were made as follows: active = growth percent below 10; inactive = the rest.

Tests used:
Assay in all cases: NCI-60 one-dose screen, 48 h (100 = growth as untreated, 0 = no growth, -100 = all killed)
Details in all cases: 10 µM unless noted
DU-145 prostate = tested on: DU-145 prostate
K-562 leukemia = tested on: K-562 leukemia
MALME-3M melanoma = tested on: MALME-3M melanoma
MDA-MB-231 breast = tested on: MDA-MB-231 breast
RXF 393 renal = tested on: RXF 393 renal
SF-268 CNS = tested on: SF-268 CNS
SF-295 CNS = tested on: SF-295 CNS
SF-539 CNS = tested on: SF-539 CNS
UACC-257 melanoma = tested on: UACC-257 melanoma
M14 melanoma = tested on: M14 melanoma

| Structure (SMILES) | growth (DU-145 prostate) | growth (K-562 leukemia) | growth (MALME-3M melanoma) | growth (MDA-MB-231 breast) | growth (RXF 393 renal) | growth (SF-268 CNS) | growth (SF-295 CNS) | growth (SF-539 CNS) | growth (UACC-257 melanoma) | growth (M14 melanoma) |
| --- | --- | --- | --- | --- | --- | --- | --- | --- | --- | --- |
| CNC(=O)c1cc(Oc2ccc3nc(NC(=O)Nc4ccc(F)cc4F)sc3c2)ccn1 | 65.7% | 71.5% | 46.2% | 47.7% | 42.3% | 76.1% | 76.7% | 61.7% | 74.3% | 69.1% |
| CCCCCCCCNC(=O)[C@@H](N)CSCOC(C)=O | 87.6% | 71.8% | 114% | 91.9% | 124% | -31.5% (active) | 102% | 79.9% | 110% | 34.2% |
| CCCCCCCC/C=C\CCCCCCCCOc1ccc(CC(=O)NCC[N+]2(C)CCCC2)cc1 | 78.4% | 41.6% | 66% | 59.8% | -45.3% (active) | 62.8% | 74.8% | 65.4% | 77.3% | 71.4% |
| CN1CCN(Cc2ccc(NC(=O)c3cc(C#Cc4cnc(N)c5ncccc45)n(C)n3)cc2C(F)(F)F)CC1 | 83.9% | 1.62% (active) | 79.9% | 102% | 69.3% | 102% | 102% | 70.5% | 102% | 113% |
| CN1C(=O)N(C)C2C1NN=c1s/c(=C\c3ccccc3F)c(=O)n12 (stereo not given) | 15.9% | 9.52% (active) | 44.9% | 13.2% | -6.27% (active) | 65.5% | 14.6% | -23.8% (active) | 54.5% | 9.53% (active) |
| COc1cc(C(=O)c2c(-c3ccccc3)oc3ccccc23)cc(OC)c1O | 26% | 17.4% | 48.5% | 59.7% | -2.49% (active) | 59.9% | 14.3% | 8.35% (active) | 73.2% | 16.6% |
| O=C(Nc1ccc2c(c1)-c1ccccc1C2)C1CC(=O)N(c2ccc3c(c2)OCO3)C1 (stereo not given) | 52.1% [50 µM] | 57.5% [50 µM] | 58.1% [50 µM] | 59.9% [50 µM] | 56.6% [50 µM] | 69.2% [50 µM] | 47% [50 µM] | -60.7% [50 µM] (active) | 69.5% [50 µM] | 62.7% [50 µM] |
| CC1=C(C(=O)OCc2ccccc2)C(c2ccc3c(c2)OCO3)n2c(nc3ccccc32)N1 (stereo not given) | 53.5% | 13.8% | 39.7% | 68.6% | 53.2% | 59.6% | 20.4% | 9.94% (active) | 60.4% | 28.1% |
| COC(=O)c1c(C(=O)OC)c2ccc3c4ncccc4ccc3n2c1C(=O)c1ccc(C)cc1 | 98.7% | 85.8% | 89.7% | 84.1% | 106% | 98.5% | 87.7% | 97.6% | 95.2% | 90.1% |
| COc1ccc(Cn2cc(C(=O)N=Nc3c(O)[nH]c4ccc(Br)cc34)nn2)cc1 | 93.7% | 88.1% | -89.9% (active) | 108% | 99.8% | 94.1% | 95.8% | 104% | 102% | 111% |
| C#CCOc1ccc(C2=NN(C)C3N=C(Cl)c4ncn(C)c4N23)cc1OCC#C (stereo not given) | 104% | 93.5% | 112% | 95.9% | 82.7% | 105% | 94.3% | 90% | 97.2% | 104% |
| C=C(c1ccc(C(=O)O)c(F)c1)c1cc2c(cc1C)C(C)(C)C=CC2(C)C | 94.7% | 73.9% | 54.4% | 88% | 96.9% | 74.3% | 66.5% | 72.2% | 80.5% | 91.1% |
| COC(=O)c1sc(-c2ccc(C)cc2)cc1O | 101% | 84.3% | 97.9% | 99.6% | 109% | 96.2% | 112% | 114% | 115% | 101% |
| O=c1cc(-c2nccc3c2[nH]c2ccccc23)c2cc(Cl)ccc2o1 | 79.8% | 15.1% | 49.8% | 62.5% | 82.2% | 54.6% | 13.9% | 17.6% | 35.4% | 17.3% |
| NCCNc1ccc([N+](=O)[O-])cc1 | 126% | 92.4% | 115% | 122% | 123% | 110% | 128% | 107% | 115% | 106% |
| COc1cc(C2=Nc3c(N)nc(N)nc3NC(c3cccc(Nc4ccnc5cc(C(F)(F)F)ccc45)c3)C2)cc(OC)c1OC (stereo not given) | 89.6% | 21.5% | 90.6% | 57.8% | 45.1% | 63.3% | 82.5% | 79.3% | 77.7% | 72.3% |
| O=C1c2ccccc2-c2c1c1ccncc1c(=O)n2CCCn1ccnc1 | 58.6% | 20.5% | 98% | 73.8% | 55.6% | 38.7% | 56.2% | 31.6% | 93.5% | 63.3% |
| COc1cccc(-c2cc(-c3ccc(Nc4nc(Nc5ccc(Cl)cc5)nc(Nc5ccc(Cl)cc5)n4)cc3)nc(N)c2C#N)c1 | 56.3% | 41.5% | -52.9% (active) | -14.1% (active) | -48.7% (active) | 71% | 83.2% | 6.72% (active) | 16.3% | 15.6% |
| C=C(C)[C@@H]1CC[C@]2(COC(=O)c3cccnc3)CC[C@]3(C)[C@H](CC[C@@H]4[C@@]5(C)CCCN(C(=O)c6cccnc6)C(C)(C)[C@@H]5CC[C@]43C)[C@@H]12 | 44% | 13.7% | 69.1% | 52.7% | 56.1% | 45.5% | 40.9% | 46.4% | 19.9% | 41.5% |
| CC(=O)CC(=O)c1ccccc1.[Cu+2] | 98.4% | 99% | 95.2% | 96.5% | 125% | 118% | 105% | 105% | 102% | 107% |
| Cc1ccc(S(=O)(=O)N(CCC(=O)O)c2ccccc2)cc1 | 111% | 93.4% | 142% | 114% | 152% | 102% | 111% | 99.1% | 102% | 107% |
| CO[C@]12C=C/C(=C(/C(=O)OCc3cccnc3)C(=O)CCCCCCCC[C@]3(OC)C=C/C(=C(/C(=O)OCc4cccnc4)C(=O)CCCCCCCC1)O3)O2 | -95.3% (active) | 0.254% (active) | -38.4% (active) | -38.3% (active) | -75.4% (active) | -72.1% (active) | -79.1% (active) | -55.2% (active) | -43.2% (active) | -47% (active) |
| CCOC(=O)CSc1nc2sc3c(c2c(=O)n1-c1ccccc1)CCCCC3 | 108% | 98.4% | 109% | 105% | 119% | 104% | 96.3% | 101% | 96.8% | 108% |
| COC(=O)c1cc(-c2cc(OC)c(OC)c(OC)c2)[nH]c1N/N=C/c1c(Cl)cccc1Cl | 45.6% | 6.67% (active) | -8.03% (active) | 23.6% | 21.6% | 31.7% | -41.9% (active) | -43.1% (active) | 45.6% | 58.7% |
| COc1cc2c(cc1OC)CC[N+](CCC[N+](C)(C)C)=C2 | 108% | 111% | 89% | 115% | 113% | 91.7% | 97% | 98% | 100% | 91.7% |
| O=C(Nc1ccc(Cl)cc1)C1=NCCCCN1 | 84.1% | 42.3% | 96.7% | 97.9% | 106% | 77.7% | 93.4% | 95.8% | 99.7% | 75.7% |
